Bioassay records deposited in PubChem BioAssay by The Scripps Research Institute Molecular Screening Center.
In the library only some 5.7% were active in any assay of this set; here they are far more common.
AHR act – AHR activators, primary screen, cell-based, luminescence, luciferase reporter, human. AID 2796, 2010. AHR-responsive luciferase reporter cells. 320,000 tested, 2.5% active. Aryl hydrocarbon receptor (Homo sapiens), P35869. activation, % at 5 µM; in the data active = activation above about 47%;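 also: 0% = vehicle wells and 100% = reference agonist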
ssDAF-12 act – S. stercoralis DAF-12 nuclear receptor activators, primary screen, cell-based, luminescence, HEK293, GRIP1 co-expression, lit1-tk-luc; AID 652126, 2013; HEK293 ssDAF-12/GRIP1 lit1-tk-luc reporter; % of 3 µM dafachronic acid response; activation, % at 6.8 µM; 370,000 tested, 1% active; Nuclear hormone receptor DAF-12 (Strongyloides stercoralis);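 active = activation above the mean over all tested compounds plus 3 SD, cut at about 0.9% in these data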;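 also: 0% = DMSO-only wells and 100% = 3 µM delta7-dafachronic acid wells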
DAX1 inh-1 – DAX1 (NR0B1) inhibitors, primary screen, cell-based, HEK293, Gal4-DAX1, luciferase luminescence. inhibition, % at 6.75 µM. HEK293 Gal4-DAX1 luciferase reporter. 340,000 tested, 0.99% active;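 active = inhibition above the mean over all tested compounds plus 3 SD, cut at about 4.2% in these data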;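 also: 0% = DAX1-transfected cells with DMSO and 100% = empty-vector control cells with DMSO; inhibition shows as a rise in luminescence from relieved DAX1 repression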
Target sequence (P51843 207-470 limits assumed): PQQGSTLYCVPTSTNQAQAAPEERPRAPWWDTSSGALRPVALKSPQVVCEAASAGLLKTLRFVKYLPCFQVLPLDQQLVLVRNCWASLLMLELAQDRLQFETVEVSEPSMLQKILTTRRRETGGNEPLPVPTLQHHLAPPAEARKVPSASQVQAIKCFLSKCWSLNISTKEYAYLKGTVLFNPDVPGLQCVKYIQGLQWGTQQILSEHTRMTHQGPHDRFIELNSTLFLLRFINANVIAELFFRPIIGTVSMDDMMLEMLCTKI
hcDAF12 agonist – H. contortus DAF-12 nuclear receptor activators, primary screen, cell-based, luminescence, HEK293, lit1-tk-luc reporter; HEK293 hcDAF-12 lit1-tk-luc reporter; 0% DMSO, 100% Δ7-dafachronic acid; activation, % at 6.8 µM; 370,000 tested, 1.4% active;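 active = activation above the mean of all tested compounds plus 3 SD, cut at about 5.5% in these data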;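 also: 100% = response to 3 µM Δ7-dafachronic acid high control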
hgDAF12 agonist – H. glycines DAF-12 receptor agonists, primary screen, cell-based, luminescence, HEK293, GAL4 fusion, UAS-luciferase | HEK293 GAL4-hgDAF12 UAS-luciferase reporter, agonist luminescence; normalized to butyrate control | activation, % at 6.8 µM | 370,000 tested, 1.8% active | AID 687014, 2013;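 active = activation above a cutoff set at the mean of all screened compounds plus 3 SD, cut at about 10% in these data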;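 also: 0% = DMSO wells and 100% = sodium butyrate wells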
DAX1 inh-2 – DAX1 (NR0B1) inhibitors on StAR promoter, primary screen, cell-based, luminescence, SF-1 (NR5A1), full-length DAX-1; HEK293T StAR-luciferase reporter, SF-1/DAX-1 repression relief; inhibition, % at 6.8 µM; 370,000 tested, 1.1% active; AID 652010, 2013;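 active = inhibition above the mean over all tested compounds plus 3 SD, cut at about 3.6% in these data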;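 also: 0% = DAX-1 cells with DMSO and 100% = cells lacking DAX-1 with DMSO; higher inhibition means more luminescence from relief of DAX-1 repression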
Starred values were filed as active, the others as inactive.

How did CC(=O)c1cc2c(cc1NC(=O)c1ccc(C)cc1)OCO2 do in these assays?
AHR act: 36

How did Cc1ccc(C2C(=O)N(C3CCCC3)CC(=O)N2C2CCCCC2)cc1 (configuration not stated) do in these assays?
AHR act: -1; ssDAF-12 act: -1; DAX1 inh-1: 0; hcDAF12 agonist: -1; hgDAF12 agonist: -2; DAX1 inh-2: -1

What do the screens show for `CCC(C)C(CO)NCCCn1ccc(NC(=O)OCc2ccccc2)nc1=O` (configuration not stated)?
ssDAF-12 act: 0; DAX1 inh-1: 0; hcDAF12 agonist: -2; hgDAF12 agonist: 1; DAX1 inh-2: 0

How did O=C(Nc1nccs1)c1ccc2nccnc2c1 do in these assays?
AHR act: 53*; ssDAF-12 act: -1; DAX1 inh-1: 4.6*; hcDAF12 agonist: 1; hgDAF12 agonist: 10; DAX1 inh-2: 0

Results for COc1ccc(Cc2noc(CN(C)CC3(N4CCOCC4)CCCCC3)n2)cc1OC ?
AHR act: 3; ssDAF-12 act: -1; DAX1 inh-1: 0; hcDAF12 agonist: -2; hgDAF12 agonist: 2; DAX1 inh-2: -1

What do the screens show for `COc1ccccc1NC(=O)Nc1ccc2c(c1)OCCO2`?
AHR act: 14; ssDAF-12 act: 0; DAX1 inh-1: 8.0*; hcDAF12 agonist: 1; hgDAF12 agonist: 13*; DAX1 inh-2: 2

How did CCOc1ccccc1CN1CCNC(=O)C1CC(=O)N(C)C1CCOCC1 (configuration not stated) do in these assays?
AHR act: 2; ssDAF-12 act: 0; DAX1 inh-1: 0; hcDAF12 agonist: 0; hgDAF12 agonist: -1; DAX1 inh-2: 0

Results for COc1ccc(NS(=O)(=O)c2cc([N+](=O)[O-])ccc2N/N=C/c2c(C)[nH]c3ccccc23)cc1 ?
ssDAF-12 act: -1; DAX1 inh-1: 0; hcDAF12 agonist: 2; hgDAF12 agonist: 1; DAX1 inh-2: 0

Results for [O-]/C(=C(\C(=S)Nc1ccc(Cl)cc1)[n+]1ccccc1)c1ccc(OC(F)F)cc1 ?
AHR act: 17; ssDAF-12 act: -1; DAX1 inh-1: 0; hcDAF12 agonist: 1; hgDAF12 agonist: -1; DAX1 inh-2: 1

Results for COc1ccc2nc(-c3ccccc3)cc(OC)c2c1 ?
AHR act: 64*; ssDAF-12 act: 0; DAX1 inh-1: 1; hcDAF12 agonist: 3; hgDAF12 agonist: 6; DAX1 inh-2: 1

What do the screens show for `CC(c1ccccc1)c1nnc(N)s1` (configuration not stated)?
AHR act: 0; ssDAF-12 act: -1; DAX1 inh-1: 4.7*; hcDAF12 agonist: -1; hgDAF12 agonist: -1; DAX1 inh-2: 0

Results for O=C(N/N=C/c1ccc(F)cc1)c1cccc(NC(=O)c2ccc(F)cc2)c1 ?
AHR act: 60*; ssDAF-12 act: 0; DAX1 inh-1: -1; hcDAF12 agonist: 0; hgDAF12 agonist: 4; DAX1 inh-2: 0

What do the screens show for `CC1=CCC2C(=O)N(c3cccc(C(=O)Nc4ccc(Cl)cc4)c3)C(=O)C2C1` (configuration not stated)?
AHR act: 69*; ssDAF-12 act: -2; DAX1 inh-1: 0; hcDAF12 agonist: -4; hgDAF12 agonist: -4; DAX1 inh-2: -1

What do the screens show for `Cc1cc(C)cc(NC(=O)C2CCCN(c3ncccn3)C2)c1` (configuration not stated)?
AHR act: 6; ssDAF-12 act: -1; DAX1 inh-1: 0; hcDAF12 agonist: -1; hgDAF12 agonist: 0; DAX1 inh-2: 0

How did COC(=O)c1ccc2nc(-c3ccccc3)c(Cc3ccc(C)cc3)n2c1 do in these assays?
ssDAF-12 act: 0.9*; hcDAF12 agonist: 5; hgDAF12 agonist: 6; DAX1 inh-2: 2

What do the screens show for `COc1ccc(OC)c2sc(NC(=O)C3CC3)nc12`?
AHR act: 75*; ssDAF-12 act: -1; DAX1 inh-1: -1; hcDAF12 agonist: 1; hgDAF12 agonist: 0; DAX1 inh-2: -1

How did CCN(CC)C(=O)CC[C@H]1CC[C@]2(CCCN(C(=O)c3cccnc3)C2)O1 do in these assays?
ssDAF-12 act: -2; hcDAF12 agonist: 0; hgDAF12 agonist: 0; DAX1 inh-2: 0

What do the screens show for `Cc1nn(-c2cccc(C(F)(F)F)c2)c(=O)c2ccccc12`?
AHR act: 50*; ssDAF-12 act: 0; DAX1 inh-1: 2; hcDAF12 agonist: 2; hgDAF12 agonist: -1; DAX1 inh-2: 0

What do the screens show for `O=C(c1ccccc1)c1c2c(cc3sc4ccccc4[n+]13)-c1cccc3cccc-2c13`?
AHR act: 54*; ssDAF-12 act: -1; DAX1 inh-1: -4; hcDAF12 agonist: -3; hgDAF12 agonist: -10; DAX1 inh-2: -4

What do the screens show for `O=C(CNC(=O)c1ccc(F)cc1)c1ccc(Cl)cc1`?
AHR act: -1; ssDAF-12 act: 0; DAX1 inh-1: 1; hcDAF12 agonist: 3; hgDAF12 agonist: 11*; DAX1 inh-2: 1

How did COc1cc(-c2noc(C)c2C#Cc2ccc(N)cc2)cc(OC)c1OC do in these assays?
AHR act: 26; ssDAF-12 act: -1; DAX1 inh-1: -1; hcDAF12 agonist: 0; hgDAF12 agonist: -3; DAX1 inh-2: 0

What do the screens show for `CCN1CCN(Cc2ccc(NC(=O)Nc3ccc(OC)cc3)cc2)CC1`?
AHR act: 2; ssDAF-12 act: -1; DAX1 inh-1: 4.3*; hcDAF12 agonist: 0; hgDAF12 agonist: 9; DAX1 inh-2: 0

How did CSc1ccc(CN2C(=O)NC3(CCCCC3)C2=O)cc1 do in these assays?
AHR act: 2; ssDAF-12 act: -1; DAX1 inh-1: 6.8*; hcDAF12 agonist: -2; hgDAF12 agonist: -2; DAX1 inh-2: 0

Results for O=C(O)COc1ccc(Br)cc1/C=N\Nc1ccccn1 ?
AHR act: 1; DAX1 inh-1: 4.7*

What do the screens show for `Cn1cnnc1SCC(=O)NC1CCCN(Cc2ccccc2F)C1` (configuration not stated)?
AHR act: 0; ssDAF-12 act: -1; DAX1 inh-1: 1; hcDAF12 agonist: 0; hgDAF12 agonist: 2; DAX1 inh-2: 0

How did COc1ccc(Cl)cc1NC(=O)Nc1cc(C)on1 do in these assays?
AHR act: 55*; ssDAF-12 act: 0; DAX1 inh-1: 1; hcDAF12 agonist: 5; hgDAF12 agonist: 0; DAX1 inh-2: -1
